Source: PubChem (National Center for Advancing Translational Sciences (NCATS))
Most compounds without a hit are left out; they make up all but 11% or so of the library.
G9a inh: blocks human histone lysine methyltransferase G9a. 350,000 tested, 8.8% active. AID 504332. G9a H3K9 monomethylation, AlphaScreen, 2 h. Potency, µM (series often up to 102 µM), for inactives: at the top dose activity, negative = inhibition, most hits filed as inhibitors. Q96KQ7; also: potency is read from the fitted curve at half-maximal effect; % is scaled to controls: 0 for no effect and ±100 for the full control effect; nearly all actives have a fitted effect of over 75% in size
Target sequence (Q96KQ7 913-1193 limits assumed): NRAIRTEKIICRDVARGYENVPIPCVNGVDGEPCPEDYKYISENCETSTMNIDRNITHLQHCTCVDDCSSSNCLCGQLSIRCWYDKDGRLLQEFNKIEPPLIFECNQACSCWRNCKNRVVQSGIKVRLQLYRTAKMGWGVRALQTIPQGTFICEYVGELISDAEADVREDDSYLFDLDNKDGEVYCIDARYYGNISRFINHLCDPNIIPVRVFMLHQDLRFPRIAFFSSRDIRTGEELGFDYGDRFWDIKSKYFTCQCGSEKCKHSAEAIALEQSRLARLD
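Methyltransferase reactions run at room temperature for 2 h (20 nM enzyme, 500 nM biotin-H3K9 peptide, 20 uM SAM) after a 15 min compound preincubation; product detected by AlphaScreen beads and anti-H3K9me1 antibody.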
PI5P4K alpha inh: blocks human PI5P4K alpha kinase activity. PI5P4Kalpha enzyme, ADP-Glo luminescence, 60 min; stronger effect = lower value. max response, %. 330,000 tested, 1.2% active; active = max response of -50% or lower; inconclusive = between -30% and -50%; inactive = -30% or higher; also: value at the top dose of about 77 µM; % is scaled to controls: 0 for no effect and ±100 for the full control effect
Target sequence (P48426 whole entry, looked up): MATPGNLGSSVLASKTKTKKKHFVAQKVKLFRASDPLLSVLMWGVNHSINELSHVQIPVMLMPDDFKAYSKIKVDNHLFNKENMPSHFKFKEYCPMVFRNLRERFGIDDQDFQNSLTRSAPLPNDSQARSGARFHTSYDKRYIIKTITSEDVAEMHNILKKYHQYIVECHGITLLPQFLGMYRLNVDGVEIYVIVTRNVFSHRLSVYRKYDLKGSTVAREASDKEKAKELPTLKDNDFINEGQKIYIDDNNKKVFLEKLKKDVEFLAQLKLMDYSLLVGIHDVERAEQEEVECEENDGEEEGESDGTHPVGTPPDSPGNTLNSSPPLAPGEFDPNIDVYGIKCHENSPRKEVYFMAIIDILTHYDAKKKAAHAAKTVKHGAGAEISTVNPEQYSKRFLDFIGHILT
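Quantitative HTS of the MLSMR library against PI5P4Kalpha with substrate. ATP added last at 5 microM final; room temperature, 60 minutes. Remaining ATP depleted, ADP converted and read as luminescence.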
BAZ2B inh: blocks human BAZ2B. Q9UIF8. AlphaScreen BAZ2B-H3K14Ac peptide displacement. Potency, µM (top dose mostly 114 µM), inactives show top-dose activity change, negative = inhibition, actives largely listed as inhibitors. 360,000 tested, 4.4% active. AID 504333; also: potency is read from the fitted curve at half-maximal effect; % is scaled to controls: 0 for no effect and ±100 for the full control effect; nearly all actives have a fitted effect of over 60% in size
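Inhibition is scored as reduced AlphaScreen emission. The BAZ2B/b-H3(5-23)K14Ac complex (50 nM each) in PBS pH 7.4, 0.01% Tween-20 meets compound (up to 110 uM) for 30 min at RT before bead addition.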
HP1b binding inh: inhibitors of HP1-beta chromodomain binding to methylated histone tails; Potency, µM (top dose mostly 114 µM), for inactives: at the highest dose activity change, negative = inhibition, usual class: inhibitors; 390,000 tested, 0.56% active; AlphaScreen HP1-beta / biotin-H3K9me3 peptide binding; P83916; also: potency is read from the fitted curve at half-maximal effect; nearly all actives have a fitted effect of over 70% in size
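HP1-beta protein (50 nM final) preincubated 30 min at room temperature with biotinylated H3(1-18)K9me3 peptide (50 nM) in PBS pH 7.4, 0.01% Tween-20, then compound added for 30 min. AlphaScreen streptavidin donor/nickel chelate acceptor beads (10 ug/mL final), 30 min dark, luminescence read.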
L3MBTL1 block: blocks human L3MBTL1. AlphaScreen L3MBTL1–H3K9me1 peptide binding. Q9Y468. 230,000 tested, 0.66% active. Potency, µM (titrated, usually from 57.1 µM), inactives show top-dose activity, negative = inhibition, hits mostly inhibitors. AID 485360; also: potency is read from the fitted curve at half-maximal effect; % is scaled to controls: 0 for no effect and ±100 for the full control effect; nearly all actives have a fitted effect of over 60% in size
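AlphaScreen assay: L3MBTL1 (50 nM final) was preincubated 30 min at room temperature with biotinylated H3(1-15)K9me1 peptide (75 nM final), then 30 min with library compounds; streptavidin donor and nickel chelate acceptor beads (10 ug/mL final) added, 30 min dark.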
JMJD2A Tudor: blocks the human JMJD2A Tudor domain; O75164; 390,000 tested, 4.4% active; Potency, µM (series often up to 114 µM), without a hit: top-dose activity change, negative = inhibition, actives largely listed as inhibitors; AlphaScreen JMJD2A-Tudor / H3K4me3 peptide binding; also: potency is read from the fitted curve at half-maximal effect; % is scaled to controls: 0 for no effect and ±100 for the full control effect; nearly all actives have a fitted effect of over 50% in size
Starred values were filed as active, the others as inactive; [ ] = remark or other dose. Unless noted, calls follow the shape of the dose curve; as a rule, active = well fitted inhibition curve with a large enough effect; inconclusive = small, poorly fitted or top-dose-only effect; inactive = no such curve, though single readings can be large or run the other way.

How did Cc1cccc(C)c1NC(=O)C(c1ccnc2ccccc12)n1c(=O)c(-c2ccco2)nc2ccccc21 (configuration not stated) do in these assays?
PI5P4K alpha inh: -72.2*

Results for COc1ccc(-n2c(COc3ccc(Cl)cc3Cl)n[nH]c2=S)cc1 ?
PI5P4K alpha inh: -4.4

What do the screens show for `CCCS(=O)(=O)N1CCN(C(=O)COc2ccccc2)CC1`?
G9a inh: 27.0%; BAZ2B inh: -1.3%; HP1b binding inh: 18.4%; JMJD2A Tudor: -1.5%

How did Cc1cccc(-c2nc3c4ccccc4nc(N4CCN(c5cc(C)ccc5C)CC4)n3n2)c1 do in these assays?
G9a inh: 27.3%[59 µM]; BAZ2B inh: -16.1%; HP1b binding inh: 62.5%; JMJD2A Tudor: 3.6%

What do the screens show for `COc1ccc(C(=O)n2nnc3ccccc32)cc1OC`?
G9a inh: 44.7µM*; PI5P4K alpha inh: -12.2; BAZ2B inh: 5.2%; HP1b binding inh: 56.4%; L3MBTL1 block: 5.6%; JMJD2A Tudor: -6.9%

Results for COc1ccc(NC(=O)CSc2nnc(Cc3cccn3C)n2-c2ccc(C)cc2)cc1OC ?
G9a inh: inconclusive; BAZ2B inh: inconclusive; HP1b binding inh: inconclusive; L3MBTL1 block: -20.5%; JMJD2A Tudor: inconclusive

How did COc1ccc(OC)c(-n2c(C)cc(C=O)c2C)c1 do in these assays?
G9a inh: -28.9%; PI5P4K alpha inh: -10.5; BAZ2B inh: -36.6%; HP1b binding inh: 18.1%; L3MBTL1 block: -12.5%; JMJD2A Tudor: -17.5%

What do the screens show for `O=C(CSc1nc(=O)n(Cc2ccco2)c2c1CCC2)Nc1ccccc1C(F)(F)F`?
G9a inh: 1.7%[59 µM]; BAZ2B inh: -10.1%; HP1b binding inh: 20.9%; JMJD2A Tudor: -17.2%

How did O=C(Nc1cc(Cl)ccc1-n1cncn1)c1cccs1 do in these assays?
G9a inh: 44.7µM*; PI5P4K alpha inh: 0.3; BAZ2B inh: 7.2%; HP1b binding inh: 19.4%; L3MBTL1 block: 10.5%; JMJD2A Tudor: -13.1%

What do the screens show for `CCc1cc2c(=O)[nH]c(N3CCCC3)nc2s1`?
G9a inh: -10.1%; PI5P4K alpha inh: -8.4; BAZ2B inh: -9.7%; HP1b binding inh: 19.4%; L3MBTL1 block: -3.2%; JMJD2A Tudor: -3.8%

Results for CCCCn1c2c(c(=O)n(C)c1=O)C(CC(=O)OCC(=O)Nc1cccc(C(F)(F)F)c1)C(=O)N2 (configuration not stated) ?
G9a inh: 31.6µM*; PI5P4K alpha inh: -4.5; BAZ2B inh: -4.3%; HP1b binding inh: 27.7%; L3MBTL1 block: -0.2%; JMJD2A Tudor: -17.0%

How did CCOC(=O)N1CCN(C(=O)c2ccc(OCC)cc2)CC1 do in these assays?
PI5P4K alpha inh: 0.9; BAZ2B inh: -9.8%; HP1b binding inh: 27.7%; L3MBTL1 block: 11.7%; JMJD2A Tudor: -7.9%

What do the screens show for `CCCCCNC(=O)c1c[nH]c2ccc(S(=O)(=O)N3CCC(C)CC3)cc2c1=O`?
G9a inh: 1.7%[59 µM]; BAZ2B inh: 7.5%; HP1b binding inh: 34.3%; JMJD2A Tudor: -9.8%

How did Cc1cccc(C)c1Nc1c(-c2ccc(O)cc2)nc2sccn12 do in these assays?
G9a inh: 3.98µM*; BAZ2B inh: 39.8µM*; HP1b binding inh: 15.8µM*; JMJD2A Tudor: 44.7µM*

How did CCOc1cc(/C=N/NC(=O)c2cccnc2)ccc1O do in these assays?
G9a inh: 6.1%; PI5P4K alpha inh: -1.7; BAZ2B inh: -1.2%; HP1b binding inh: 26.9%; L3MBTL1 block: 9.9%; JMJD2A Tudor: -9.9%

How did COc1ccc(CCNC(=O)C(=O)NCC(c2ccco2)S(=O)(=O)c2ccc(F)cc2)cc1 (configuration not stated) do in these assays?
G9a inh: -5.4%[59 µM]; BAZ2B inh: 3.6%; HP1b binding inh: 22.7%; JMJD2A Tudor: 6.5%

Results for CCN1CCN(c2cc(C)c3cc(NC(=S)N4CC(C)CC(C)C4)ccc3n2)CC1 (configuration not stated) ?
G9a inh: 35.5µM*; PI5P4K alpha inh: 0.5; BAZ2B inh: inconclusive; HP1b binding inh: 1.1%; JMJD2A Tudor: -35.2%

How did Nc1nc(N)c(N=Nc2ccc(C(=O)O)cc2)c(N)n1 do in these assays?
G9a inh: inconclusive; PI5P4K alpha inh: inconclusive; BAZ2B inh: -19.1%; HP1b binding inh: 32.0%; L3MBTL1 block: -11.9%; JMJD2A Tudor: -6.3%

What do the screens show for `CCOC(=O)CSc1nc(N)c(C#N)c(-c2ccc(OC)cc2)c1C#N`?
G9a inh: 50.1µM*; PI5P4K alpha inh: -64.5*; BAZ2B inh: 7.4%; HP1b binding inh: 57.6%; L3MBTL1 block: 0.4%; JMJD2A Tudor: 5.8%

Results for COc1cccc(N2CCN(CC(=O)N3CCN(S(=O)(=O)c4ccc(Cl)cc4)CC3)CC2)c1 ?
G9a inh: inconclusive; PI5P4K alpha inh: 7.2; BAZ2B inh: -27.4%; HP1b binding inh: 21.6%; L3MBTL1 block: 1.6%; JMJD2A Tudor: -28.3%

How did Cc1cccc(NC(=O)c2ccc(F)c(S(=O)(=O)NCc3ccco3)c2)c1 do in these assays?
G9a inh: 50.1µM*; PI5P4K alpha inh: -1.1; BAZ2B inh: inconclusive; HP1b binding inh: 15.6%; JMJD2A Tudor: -26.9%

Results for Cc1cc(=O)c(C(=O)O)cn1-c1ccc(C(C)C)cc1 ?
G9a inh: 44.7µM*; PI5P4K alpha inh: 4.0; BAZ2B inh: inconclusive; HP1b binding inh: 8.5%; L3MBTL1 block: 9.1%; JMJD2A Tudor: 3.5%

How did Cc1ccc(CNc2ccc(O)cc2)cc1 do in these assays?
G9a inh: inconclusive; PI5P4K alpha inh: inconclusive; BAZ2B inh: 31.6µM*; HP1b binding inh: -73.1%; L3MBTL1 block: 25.1µM*; JMJD2A Tudor: 50.1µM*

Results for Cc1ccc(/C=C/C(=O)NCCc2ccccc2)o1 ?
G9a inh: 8.91µM*; PI5P4K alpha inh: -60.5*; BAZ2B inh: inconclusive; HP1b binding inh: inconclusive; L3MBTL1 block: -11.7%; JMJD2A Tudor: 28.2µM*

Results for CCc1c(C)c2cc3c(c(C)c2oc1=O)OCN(CCc1ccccc1F)C3 ?
G9a inh: 8.0%[59 µM]; BAZ2B inh: 12.7%; HP1b binding inh: 93.1%; JMJD2A Tudor: -14.9%

How did Cc1ccc(/C=c2/sc3nnc(-c4ccccc4Cl)n3c2=O)o1 do in these assays?
G9a inh: 11.2µM*; PI5P4K alpha inh: -25.4; BAZ2B inh: 39.8µM*; HP1b binding inh: -34.8%; L3MBTL1 block: inconclusive; JMJD2A Tudor: 22.4µM*

How did COc1ccc(Nc2nc(N)nc(CN3CCN(c4ccc(F)cc4)CC3)n2)cc1 do in these assays?
G9a inh: inconclusive; PI5P4K alpha inh: 3.1; BAZ2B inh: inconclusive; HP1b binding inh: 19.8%; L3MBTL1 block: inconclusive; JMJD2A Tudor: inconclusive

Results for CSc1nc(O)c(C(c2ccccc2)c2c(O)nc(SC)[nH]c2=O)c(=O)[nH]1 ?
G9a inh: inconclusive; PI5P4K alpha inh: -52.9*; BAZ2B inh: 4.6%; HP1b binding inh: 52.6%; L3MBTL1 block: -1.8%; JMJD2A Tudor: -2.9%

How did CC(=O)c1cc(-c2ccccc2)n(CCC(=O)Nc2ccc(C)cc2C)c1C do in these assays?
G9a inh: 3.0%[59 µM]; BAZ2B inh: -3.7%; HP1b binding inh: 14.6%; JMJD2A Tudor: -5.1%
